The record followed here is PubChem BioAssay (Tox21).

A short description of assay [1]: qHTS assay to identify aromatase inhibitors - cell viability counter screen (AID 743084;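 further: cells stimulated with testosterone during compound exposure; nearly all actives have a fitted effect of over 55% in size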; further: potency means the concentration at half of the fitted maximal effect). (In general: In qHTS, concentration-response curves come from the screen itself.)
Assay [2] addresses Aryl hydrocarbon receptor (Homo sapiens) (UniProt P35869). The assay is described as follows: qHTS assay to identify small molecule that activate the aryl hydrocarbon receptor (AhR) signaling pathway (AID 743085). Further: nearly all actives have a fitted effect of over 15% in size. Further: potency means the concentration at half of the fitted maximal effect.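 On activation: HG2L7.5c1 human HepG2 liver cells with stably integrated DRE-driven firefly reporter; series mostly up to about 70 µM.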 The essentials: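 24 h compound exposure, 37C, HepG2-derived HG2L7.5c1 cells with DRE-responsive luciferase. Readouts: fluorescence viability, then luminescence at room temperature after 30 min.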

Assay [3] in a line: qHTS assay to identify small molecule that activate the aryl hydrocarbon receptor (AhR) signaling pathway - cell viability counter screen (AID 743086). Further: nearly all actives have a fitted effect of over 45% in size. Further: potency means the concentration at half of the fitted maximal effect. The method, boiled down:
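Cytotoxicity counter screen: CellTiter-Fluor signal (30 min, 37 C) in 4000 HepG2 cells/well carrying the DRE-luciferase reporter, following 24 h compound exposure at 37 C.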

The target of assay [4] is Peroxisome proliferator-activated receptor gamma (Homo sapiens) (UniProt P37231). In words: qHTS assay to identify small molecule agonists of the peroxisome proliferator-activated receptor gamma (PPARg) signaling pathway (AID 743094; active means well fitted activation curve with a large enough effect in the signal ratio in the repeat runs, not every such curve was filed as active; the % refers to the signal ratio). The essentials:
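Agonism was assessed in a beta-lactamase reporter system, HEK293H cells with a stably integrated UAS-bla construct under PPARg control; the 17 h treatment at 37C preceded a 1 h room-temperature FRET substrate read.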

Assay [5] can be described thus: qHTS assay to identify small molecule antagonists of the peroxisome proliferator-activated receptor gamma (PPARg) signaling pathway - cell viability counter screen (AID 743194). Further: nearly all actives have a fitted effect of over 55% in size. Further: potency means the concentration at half of the fitted maximal effect. The essentials:
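Viability was measured as CellTiter-Glo luminescence in GeneBLAzer PPARg UAS-bla HEK293H cells. These cells had been exposed 17 h at 37 C to compounds together with rosiglitazone at 50 nM final, with the beta-lactamase readout taken in the same wells.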

The nature of assay [6]: qHTS assay for small molecule agonists of the antioxidant response element (ARE) signaling pathway (AID 743202; active means well fitted activation curve with a large enough effect in the signal ratio in the repeat runs, not every such curve was filed as active; the % refers to the signal ratio; further: potency means the concentration at half of the fitted maximal effect). The method, boiled down:
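Beta-lactamase reporter activity, read as fluorescence intensity, reflects ARE/Nrf2 pathway induction in HepG2 cells after 16 h compound exposure at 37 C; substrate loading was 2 h at room temperature.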

A short description of assay [7]: qHTS assay for small molecule agonists of the antioxidant response element (ARE) signaling pathway - cell viability counter screen (AID 743203; calls by dose curve; further: nearly all actives have a fitted effect of over 55% in size). The method, boiled down: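 ATP content via CellTiter-Glo luminescence served as the viability measure. Cells: ARE-bla HepG2, 2,000 per well. Exposure: 16 hrs, 37C/5% CO2.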
The nature of assay [8]: qHTS assay for small molecule activators of the heat shock response signaling pathway - cell viability counter screen (AID 743209). Further: nearly all actives have a fitted effect of over 50% in size. Further: potency means the concentration at half of the fitted maximal effect. The essentials: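 Compounds dissolved in DMSO were added to overnight-plated HSE-bla HeLa cells and left 5 h at 37 C. Cell viability was quantified by luminescence using CellTiter-Glo.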
A short description of assay [9]: qHTS assay to identify small molecule agonists of the peroxisome proliferator-activated receptor delta (PPARd) signaling pathway - cell viability counter screen (AID 743211). Further: nearly all actives have a fitted effect of over 55% in size. The essentials:
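Luminescent ATP viability assay (CellTiter-Glo, 30 min RT) in UAS-bla HEK293H cells carrying the PPAR delta reporter construct, 3000 cells/well, after a 17 h compound treatment at 37 C.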

Assay [10] has as its target Peroxisome proliferator-activated receptor delta (Homo sapiens) (UniProt Q03181). The assay is described as follows: qHTS assay to identify small molecule agonists of the peroxisome proliferator-activated receptor delta (PPARd) signaling pathway (AID 743212; calls by dose curve). The essentials:
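Steps: seed PPARd-bla HEK293H cells; incubate 5 h, 37 C, 5% CO2; add compounds in DMSO; incubate, 37 C; add LiveBLAzer B/G FRET substrate; hold 2 h at room temperature; measure fluorescence.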

Assay [11] can be described thus: qHTS assay to identify small molecule antagonists of the peroxisome proliferator-activated receptor delta (PPARd) signaling pathway - cell viability counter screen (AID 743213). Further: nearly all actives have a fitted effect of over 50% in size. Further: potency means the concentration at half of the fitted maximal effect. The essentials: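 Luminescence from CellTiter-Glo, added after the bla read and incubated 30 min at room temperature, gives viability of HEK293H PPARd-bla cells exposed to compounds for 17 h at 37 C with 300 nM L165041.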

The target in assay [12] is Peroxisome proliferator-activated receptor delta (Homo sapiens) (UniProt Q03181). In words: qHTS assay to identify small molecule antagonists of the peroxisome proliferator-activated receptor delta (PPARd) signaling pathway (AID 743215; active means well fitted inhibition curve with a large enough effect in the signal ratio in the repeat runs, not every such curve was filed as active; the % refers to the signal ratio;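 further: cells stimulated with agonist L165041 at 300 nM final during compound exposure; series mostly up to about 62 µM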). The method, boiled down:
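Here, a reporter line (HEK293H, beta-lactamase under a UAS) measures PPARd signaling. Compounds are tested against agonist L165041 at 300 nM final concentration over 17 h at 37 C, with fluorescence read after substrate.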

Assay [13] addresses Bile acid receptor (Homo sapiens) (UniProt Q96RI1). In words: qHTS assay to identify small molecule antagonists of the farnesoid-X-receptor (FXR) signaling pathway (AID 743217; active means well fitted inhibition curve with a large enough effect in the signal ratio in the repeat runs, not every such curve was filed as active; the % refers to the signal ratio). The method, boiled down:
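Test compounds are pin-transferred onto FXR-bla HEK 293T cells, then chenodeoxycholic acid is added at 50 uM final. After 16 h at 37 °C, LiveBLAzer B/G substrate is applied for 2 h at room temperature and fluorescence read.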

The nature of assay [14]: qHTS assay to identify small molecule agonists of the farnesoid-X-receptor (FXR) signaling pathway - cell viability counter screen (AID 743218). Further: nearly all actives have a fitted effect of over 45% in size. Further: potency means the concentration at half of the fitted maximal effect. The method, boiled down:
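Quantitative HTS counter screen measuring ATP-based viability via CellTiter-Glo luminescence in HEK 293T cells carrying a UAS-driven beta-lactamase reporter, after 16 h compound exposure at 37 C.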

In assay [15] the target is Bile acid receptor (Homo sapiens) (UniProt Q96RI1). In words: qHTS assay to identify small molecule agonists of the farnesoid-X-receptor (FXR) signaling pathway (AID 743220; active means well fitted activation curve with a large enough effect in the signal ratio in the repeat runs, not every such curve was filed as active; the % refers to the signal ratio). The essentials: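 FXR-UAS-bla HEK 293T cells carrying a UAS-driven beta-lactamase reporter were plated for 5 h at 37C/5% CO2, then exposed to DMSO-dissolved Tox21 10K compounds for 16 h at 37C. A LiveBLAzer B/G FRET substrate was loaded for 2 h at room temperature before fluorescence reading.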
Sequence of Bile acid receptor (Homo sapiens) (Q96RI1 whole entry, looked up): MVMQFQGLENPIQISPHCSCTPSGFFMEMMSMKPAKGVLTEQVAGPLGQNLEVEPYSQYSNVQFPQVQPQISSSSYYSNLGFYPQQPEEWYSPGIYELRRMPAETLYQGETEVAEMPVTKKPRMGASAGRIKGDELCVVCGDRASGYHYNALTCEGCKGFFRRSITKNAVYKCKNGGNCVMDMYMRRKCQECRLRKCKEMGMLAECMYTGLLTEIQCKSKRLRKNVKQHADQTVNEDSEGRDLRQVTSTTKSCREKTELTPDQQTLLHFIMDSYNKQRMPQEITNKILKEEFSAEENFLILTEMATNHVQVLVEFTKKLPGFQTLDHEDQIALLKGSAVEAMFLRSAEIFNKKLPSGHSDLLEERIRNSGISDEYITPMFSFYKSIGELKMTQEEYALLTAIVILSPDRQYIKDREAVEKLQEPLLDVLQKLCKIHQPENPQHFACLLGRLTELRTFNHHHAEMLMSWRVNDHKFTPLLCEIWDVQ

A short description of assay [16]: qHTS assay to identify small molecule antagonists of the farnesoid-X-receptor (FXR) signaling pathway - cell viability counter screen (AID 743221; active means well fitted cell-killing curve with a large enough effect in the repeat runs, not every such curve was filed as active; further: nearly all actives have a fitted effect of over 50% in size; further: potency means the concentration at half of the fitted maximal effect). The essentials: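 In GeneBLAzer FXR-UAS-bla HEK 293T cells stimulated with 50 uM chenodeoxycholic acid (final), compounds acted for 16 h at 37 C. Viability was assessed afterwards by CellTiter-Glo luminescence.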
A short description of assay [17]: qHTS assay for small molecule activators of the heat shock response signaling pathway (AID 743210; active means well fitted activation curve with a large enough effect in the signal ratio in the repeat runs, with a control signal flat, not every such curve was filed as active; the % refers to the signal ratio;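 further: HeLa cells with beta-lactamase reporter driven by heat shock elements; series mostly up to about 63 µM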). The method, boiled down: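 Fluorescence from a cleaved B/G FRET substrate (2.5 h, room temp) reports HSE-driven beta-lactamase in HeLa cells treated 5 h at 37 C with DMSO-dissolved compounds.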
Assay [18] concerns the target Vitamin D3 receptor (Homo sapiens) (UniProt P11473). In words: qHTS assay to identify small molecule agonists of the vitamin D receptor (VDR) signaling pathway (AID 743222; calls by dose curve). The essentials: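 Tox21 cell reporter format: VDR-bla line, 16 h compound exposure in 5% CO2 at 37C, then fluorescence intensity after 2 h with LiveBLAzer B/G FRET substrate.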
The target is the same in assay [19]. The assay is described as follows: qHTS assay to identify small molecule antagonists of the vitamin D receptor (VDR) signaling pathway (AID 743223; active means well fitted inhibition curve with a large enough effect in the signal ratio in the repeat runs, not every such curve was filed as active; the % refers to the signal ratio). The essentials:
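Agonist 1alpha,25-dihydroxyvitamin D3 (3 nM in well) was added with each compound to VDR-bla cells preincubated 4 h. Cells stood 16 h at 37C, then FRET substrate 2 h at room temperature; fluorescence intensity recorded.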

Assay [20] addresses Peroxisome proliferator-activated receptor gamma (Homo sapiens) (UniProt P37231). In words: qHTS assay to identify small molecule antagonists of the peroxisome proliferator-activated receptor gamma (PPARg) signaling pathway (AID 743191; calls by dose curve; further: series mostly up to about 63 µM; nearly all actives have a fitted effect of over 30% in size). The method, boiled down:
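Beta-lactamase reporter under UAS control in HEK293H PPARg-bla cells; compound treatment 17 h at 37C. Read-out: fluorescence intensity after 1 h room-temperature incubation with LiveBLAzer B/G FRET substrate.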

Where “and” joins values, the source holds several entries; their conditions need not be identical. Identical values can stand only once. Inconclusive results are not listed. A structure can be active in one record and inactive in another. Calls of active or inactive are those of the source. Unless noted, the call rests on the fitted dose curve; in most records, active means well fitted curve in the direction sought with a large enough effect in the repeat runs; inconclusive means weak or mixed curves; inactive means no such curve, though single readings can be large; an effect the other way counts as inactive or inconclusive.

Sequence of Vitamin D3 receptor (Homo sapiens) (P11473 whole entry, looked up): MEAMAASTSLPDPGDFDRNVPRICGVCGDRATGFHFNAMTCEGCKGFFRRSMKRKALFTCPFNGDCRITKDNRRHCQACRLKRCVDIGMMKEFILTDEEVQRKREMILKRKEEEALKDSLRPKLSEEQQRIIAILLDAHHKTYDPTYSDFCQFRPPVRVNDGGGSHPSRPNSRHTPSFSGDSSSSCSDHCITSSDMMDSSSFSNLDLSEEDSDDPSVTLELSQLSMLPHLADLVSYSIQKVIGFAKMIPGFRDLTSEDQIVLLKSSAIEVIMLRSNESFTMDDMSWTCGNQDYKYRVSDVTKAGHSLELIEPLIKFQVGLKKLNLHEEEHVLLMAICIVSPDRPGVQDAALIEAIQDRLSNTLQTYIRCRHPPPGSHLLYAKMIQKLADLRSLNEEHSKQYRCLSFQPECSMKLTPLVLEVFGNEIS
Sequence of Aryl hydrocarbon receptor (Homo sapiens) (P35869 whole entry, looked up): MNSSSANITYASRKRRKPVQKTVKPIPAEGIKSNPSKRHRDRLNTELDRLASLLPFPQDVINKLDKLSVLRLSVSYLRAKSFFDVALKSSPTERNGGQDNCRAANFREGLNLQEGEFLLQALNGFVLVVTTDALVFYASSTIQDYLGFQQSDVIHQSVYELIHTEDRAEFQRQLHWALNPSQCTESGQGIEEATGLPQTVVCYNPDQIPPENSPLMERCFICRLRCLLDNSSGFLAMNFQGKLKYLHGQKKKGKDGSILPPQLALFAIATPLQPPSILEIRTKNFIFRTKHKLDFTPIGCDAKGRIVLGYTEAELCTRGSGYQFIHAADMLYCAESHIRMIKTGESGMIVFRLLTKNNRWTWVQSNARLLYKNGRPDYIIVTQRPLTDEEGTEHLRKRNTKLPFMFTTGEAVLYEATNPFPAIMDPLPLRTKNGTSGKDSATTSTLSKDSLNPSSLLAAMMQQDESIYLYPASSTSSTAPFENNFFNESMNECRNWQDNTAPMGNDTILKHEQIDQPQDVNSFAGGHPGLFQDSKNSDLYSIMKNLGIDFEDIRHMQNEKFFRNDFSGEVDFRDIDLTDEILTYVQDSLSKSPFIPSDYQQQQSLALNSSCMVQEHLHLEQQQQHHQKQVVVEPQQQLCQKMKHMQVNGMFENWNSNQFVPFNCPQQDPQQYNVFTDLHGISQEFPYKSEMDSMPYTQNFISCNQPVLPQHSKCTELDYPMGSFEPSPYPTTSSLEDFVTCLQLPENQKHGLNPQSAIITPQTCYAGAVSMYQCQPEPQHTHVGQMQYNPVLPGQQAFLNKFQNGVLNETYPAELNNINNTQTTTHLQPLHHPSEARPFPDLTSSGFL
Sequence of Peroxisome proliferator-activated receptor delta (Homo sapiens) (Q03181 whole entry, looked up): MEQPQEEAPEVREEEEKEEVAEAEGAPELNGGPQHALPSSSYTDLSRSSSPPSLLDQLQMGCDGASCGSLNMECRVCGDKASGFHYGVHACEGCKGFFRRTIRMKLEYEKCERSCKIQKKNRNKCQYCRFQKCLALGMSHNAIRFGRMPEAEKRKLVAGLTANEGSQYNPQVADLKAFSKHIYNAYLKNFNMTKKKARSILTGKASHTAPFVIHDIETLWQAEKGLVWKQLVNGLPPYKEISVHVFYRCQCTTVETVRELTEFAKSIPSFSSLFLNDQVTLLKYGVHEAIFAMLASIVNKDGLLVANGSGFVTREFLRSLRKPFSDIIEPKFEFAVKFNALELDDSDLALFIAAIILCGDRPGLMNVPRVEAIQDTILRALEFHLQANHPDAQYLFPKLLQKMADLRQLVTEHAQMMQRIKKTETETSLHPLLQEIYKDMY
Sequence of Peroxisome proliferator-activated receptor gamma (Homo sapiens) (P37231 whole entry, looked up): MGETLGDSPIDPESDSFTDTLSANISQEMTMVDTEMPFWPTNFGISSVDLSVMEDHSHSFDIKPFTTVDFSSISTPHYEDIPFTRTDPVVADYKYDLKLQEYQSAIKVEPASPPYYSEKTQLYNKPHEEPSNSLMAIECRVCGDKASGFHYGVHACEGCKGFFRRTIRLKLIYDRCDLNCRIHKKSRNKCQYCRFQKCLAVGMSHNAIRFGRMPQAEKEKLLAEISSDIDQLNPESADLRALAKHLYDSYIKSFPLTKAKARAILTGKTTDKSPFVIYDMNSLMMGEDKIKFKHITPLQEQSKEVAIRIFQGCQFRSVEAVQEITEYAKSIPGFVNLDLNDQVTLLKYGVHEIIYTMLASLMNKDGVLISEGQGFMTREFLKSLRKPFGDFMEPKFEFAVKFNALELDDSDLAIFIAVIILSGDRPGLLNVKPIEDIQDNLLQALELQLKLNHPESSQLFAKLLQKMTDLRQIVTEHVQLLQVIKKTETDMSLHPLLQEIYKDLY

In the case of `CCCCCCCC/C=C\CCCCCCCC(=O)O`, the Potency result in [1], in [2], in [3], in [5], in assay [6] and in [7] was “inactive” throughout. Further, the Potency result in [9], in [11], in assay [13], in assay [14] and in assay [16] was “inactive” in each case. The result in [4], in [10], in assay [12] and in [15] was inactive. Moreover, the Potency entry in assay [8] is “inactive and 34.7 µM (active)”.

With `CCCCCCCCCCC(CO)CCCCCCCC` (stereo unspecified), the Potency entry in assay [1], in assay [2], in assay [3], in assay [5], in assay [6] and in [7] was “inactive” in each case. For the same compound, the Potency entry in [8], in [9], in assay [11], in assay [14] and in [16] was “inactive” throughout. For the same compound, the compound was classed as inactive in assay [4], in [17], in assay [10], in assay [12], in [18] and in assay [19].

Turning to `C=C[C@@]1(C)CC(=O)[C@]2(O)[C@@]3(C)[C@@H](O)CCC(C)(C)[C@@H]3[C@H](O)[C@H](OC(C)=O)[C@@]2(C)O1`, the Potency entry in assay [1], in assay [2], in assay [3], in assay [6] and in [7] was “inactive” in each case. Besides, the call in assay [4], in assay [17], in assay [10] and in [18] was inactive. Besides, the Potency was 24.5 µM (active) and inactive in assay [8]; 9.77 µM (active) in [11]; 9.77 µM (active) and 8.41 µM (active) in assay [14]; 1.74 µM (active) in assay [16].

Turning to `O=S1(=O)CCCO1`, the Potency result in assay [1], in assay [2], in assay [3], in assay [20], in assay [6] and in assay [7] was “inactive” in each case. The Potency entry in assay [8], in [9], in assay [11], in assay [14] and in [16] was “inactive” in each case. The call in assay [4], in assay [17], in [10], in assay [18] and in assay [19] was inactive.

On to `CCC(Cc1c(I)cc(I)c(N)c1I)C(=O)O` (stereo unspecified), for which the Potency result in assay [1], in assay [2], in assay [3], in [5], in [7] and in [9] was “inactive” throughout. Moreover, the Potency result in [11], in [13], in assay [14] and in assay [16] was “inactive” throughout. For the same compound, the compound was called inactive in assay [4], in assay [17], in [12], in [15] and in [18]. Moreover, the Potency in [6] was 23.6 µM (active).

As to `COc1ccc(C(=O)c2ccccc2O)c(O)c1`, the Potency entry in assay [1], in [2], in assay [3], in assay [6], in assay [7] and in assay [8] was “inactive” each time. Moreover, the Potency entry in assay [9], in [11], in [14] and in assay [16] was “inactive” in each case. The outcome in assay [4], in [17], in assay [10] and in [12] was inactive.

Take `C/C=C/C(=O)N(CC)c1ccccc1C`: the Potency result in assay [1], in assay [2], in assay [3], in assay [20], in assay [6] and in assay [7] was “inactive” throughout. The Potency entry in [8], in [9], in assay [11], in assay [14] and in [16] was “inactive” throughout. Also, the call in [4], in assay [17], in [18] and in assay [19] was inactive.

Consider `CC(C)[C@@H]1CC[C@@H](C)CC1=O`, for which the Potency entry in [1], in assay [2], in [3], in [5], in assay [6] and in assay [7] was “inactive” in each case. The Potency entry in [8], in [9], in [11], in assay [14] and in assay [16] was “inactive” in each case. Further, the outcome in [4] and in [17] was inactive.

Consider `Nc1ccc(O)c(N)c1`, for which the Potency in assay [1] was 54.1 µM (active); in [2], “inactive and 1.37 µM (active)”; in [3] it was 43.3 µM (active); in [5] it was 43.6 µM (active). In addition, the compound was classed as inactive in assay [4], in [18] and in assay [19]. Further, the Potency result in [6], in assay [7], in assay [9], in assay [11], in assay [14] and in assay [16] was “inactive” each time.

For the compound `Nc1ccc2c(c1)C(=O)c1ccccc1C2=O`, the Potency was 60 µM (active) and inactive in assay [1]; 4.77 µM (active) and 3.06 µM (active) in assay [2]; 60 µM (active) in assay [3]. Moreover, the call in [4], in [17], in [10] and in assay [12] was inactive. Moreover, the Potency result in assay [20], in assay [7], in assay [8], in assay [9], in [11] and in assay [14] was “inactive” in each case. In [16], the Potency entry was “inactive”.

Take `Nc1cc([N+](=O)[O-])ccc1C(=O)O`: the Potency result in assay [1], in [3], in assay [20], in assay [6], in [7] and in assay [8] was “inactive” each time. In addition, the Potency result in [9], in [11], in assay [14] and in assay [16] was “inactive” each time. For the same compound, in [2], the Potency is 21.7 µM (active). In addition, the result in [4], in assay [17], in assay [10], in [12], in [18] and in assay [19] was inactive.

Regarding `C=CCNCC=C`, the Potency result in assay [1], in assay [2], in assay [3], in assay [20], in assay [6] and in assay [7] was “inactive” throughout. The Potency entry in assay [8], in assay [9], in assay [11], in [13], in assay [14] and in assay [16] was “inactive” in each case. Besides, the result in [4], in assay [17], in assay [15], in assay [18] and in [19] was inactive.
